# Compound activity as filed in PubChem BioAssay.
# Compounds with a hit are over-represented: about 14% of the library has one in this group of screens.
# Giardia FBPA inh: qHTS Assay for Inhibitors of Fructose-1,6-bisphosphate Aldolase from Giardia Lamblia | A8B2U2 | purified Giardia FBPA | Potency, µM (top dose mostly 59.6 µM), for inactives: top-dose activity, negative = inhibition, hits mostly inhibitors | 0.71% of 290,000 active | AID 2451, 2010; also: potency is read from the fitted curve at half-maximal effect; % is scaled to controls: 0 for no effect and ±100 for the full control effect; nearly all actives have a fitted effect of over 55% in size
#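 40 nM FBPA preincubated 10 min at RT with compound (up to 57.5 uM final), then substrate plus GAPDH/TPI/NAD/arsenate coupling and diaphorase/resazurin added. Fluorescence read after 20 min at RT, 525/598 nm.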
# LmPK inhibitor: qHTS Assay for Inhibitors of Leishmania Mexicana Pyruvate Kinase (LmPK); Q27686; purified LmPK, Kinase-Glo ATP luminescence, 1 h; Potency, µM (top dose mostly 57.5 µM), without a hit: at the top dose activity change, negative = inhibition, most hits filed as inhibitors; 0.37% of 290,000 active; AID 1721, 2009; also: potency is read from the fitted curve at half-maximal effect; % is scaled to controls: 0 for no effect and ±100 for the full control effect
# Target sequence (Q27686 whole entry, looked up): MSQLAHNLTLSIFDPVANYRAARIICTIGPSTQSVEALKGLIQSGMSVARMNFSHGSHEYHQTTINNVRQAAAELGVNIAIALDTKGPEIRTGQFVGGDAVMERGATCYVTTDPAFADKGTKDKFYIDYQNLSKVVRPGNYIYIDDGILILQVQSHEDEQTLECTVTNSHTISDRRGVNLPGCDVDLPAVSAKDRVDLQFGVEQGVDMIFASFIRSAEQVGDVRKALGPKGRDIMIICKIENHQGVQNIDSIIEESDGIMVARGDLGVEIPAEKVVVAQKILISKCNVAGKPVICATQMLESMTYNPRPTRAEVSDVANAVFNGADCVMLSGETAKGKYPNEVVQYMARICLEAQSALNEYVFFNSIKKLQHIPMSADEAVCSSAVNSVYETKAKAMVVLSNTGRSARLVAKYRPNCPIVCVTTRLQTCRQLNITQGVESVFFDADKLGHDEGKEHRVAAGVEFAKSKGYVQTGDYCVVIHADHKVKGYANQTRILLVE
#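 Purified LmPK (0.1 nM) with 0.5 mM PEP and 0.1 mM ADP in imidazole buffer pH 7.2 with MgCl2/KCl, 1 h at room temperature. ATP formed was read by luciferase luminescence and normalized to no-enzyme and uninhibited controls.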
# Cycloheximide cs: Cycloheximide Counterscreen for Small Molecule Inhibitors of Shiga Toxin; max response, %; 12% of 300,000 active; cell reporter, cycloheximide protein synthesis inhibition counterscreen; in the data active = max response mostly above about 13%, no sharp cut-off; inactive = mostly below about 14%; also: read at 38.3 µM for the half of the compounds with a filed dose; 0% is about no effect
# Shiga toxin inh: A qHTS for Small Molecule Inhibitors of Shiga Toxin; Vero cells, Shiga toxin protein synthesis inhibition reporter; inhibition, % at 38.7 µM; 9.2% of 290,000 active; in the data active = inhibition mostly above about 28%, no sharp cut-off; inactive = mostly below about 43%; also: 0% is about no effect
# NS1 inh: qHTS Assay for Inhibitors of Influenza NS1 Protein Function; Potency, µM (highest dose often 46.1 µM), inactives show at the highest dose activity, positive = more growth; 0.4% of 270,000 active; AID 2326, 2010; calls by dose curve; also: potency is read from the fitted curve at half-maximal effect; actives are rising curves; nearly all actives have a fitted effect of over 50% in size
#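 S. cerevisiae expressing influenza A NS1, grown in glucose, washed, then diluted 1:100 into pH 6.0 -URA galactose medium with 23 nl compound. Growth recovery read as OD600; NS1-free strain serves as control.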
# Starred values were filed as active, the others as inactive; ? = inconclusive; . = no result shown; [ ] = another dose, or the depositor's remark. Unless noted, calls follow the shape of the dose curve; as a rule, active = well fitted curve in the direction sought with a large enough effect; inconclusive = small, poorly fitted or top-dose-only effect, or another doubt; inactive = no such curve, though single readings can be large; an effect the other way counts as inactive or inconclusive.
SMILES,Giardia FBPA inh,LmPK inhibitor,Cycloheximide cs,Shiga toxin inh,NS1 inh
O=C(C1CCC1)N1CCc2cc(S(=O)(=O)NC3CCCc4ccccc43)ccc21 (stereo not given),2%,-6%,11,7,6%
Oc1[nH]c2ccccc2c1N=Nc1nc(Nc2ccccc2)nc(N2CCOCC2)n1,2%,-1%,-1,11,5%
CCc1ccc(N(C(C)=O)c2nc(CCl)cs2)cc1,-2%,2%,29*,48,-2%
CC1CN(S(=O)(=O)c2cccc(C(=O)Nc3ccc4c(c3)CCC4)c2)CC(C)O1 (stereo not given),-4%,1%,16,28,-3%
COc1ccc(/C(O)=C/C(=O)C(=O)NNC(=O)c2ccccc2)cc1,?,1%,30*,33,-1%
Cc1ccc(C(=O)/C=C/c2c[nH]c3ccccc23)cc1,-12%,0%,52*,148*,13%
N/C(=N\OS(=O)(=O)c1ccccc1)c1ccccn1,20%,0%,0,-5,0%
COc1ccccc1/C=N/NC(=O)c1cccc(NC(=O)c2ccccc2Cl)c1,1%,-3%,11,30,-34%
O=c1c(/C=C(\O)c2ccc(F)cc2)nc2ccccc2n1-c1ccccc1,1%,4%,-1,41,9%
CCCCCCCCCCCCCCCCn1cc[n+](Cc2ccccc2)c1C,-7%,.,-8,-23,.
Fc1ccccc1-n1cc(-c2ccccc2)[nH]c1=S,2%,-15%,29*,36,.
Cc1nc(NC(=O)c2ccc(Cl)cc2)sc1Cc1ccc2c(c1)OCO2,-2%,3%,8,13,9%
CCOc1ccccc1NC(=O)CN1CCCCCC1,?,2%,-3,-4,-13%
Cc1ccc(SCC(=O)NCC(C)C)cc1,5%,-5%,12,44*,2%
COc1ccc(-n2c(C)c(C)c3c(NCCO)ncnc32)cc1,-13%,-1%,33*,59*,0%
CCC(NC(=O)c1ccccc1NC(=O)c1ccc(OC)cc1)C(=O)N1CCCC1 (stereo not given),-2%,-4%,46*,34*,-8%
CC(C)c1ccc2c(c1)C(c1ccc(N3CCOCC3)cc1)=NNC(c1cccs1)=N2,-1%,1%,45*,54,26%
Cc1ccc(NC2=C(Cl)C(=O)c3ccccc3C2=O)cc1,?,-11%,25*,70*,11%
O=C(NCCCN1CCCC1=O)c1ccc2c(c1)OCO2,-10%,-8%,15*,59*,-2%
CS(=O)(=O)Nc1ccc(C2=NN(C(=O)c3ccco3)C(c3ccco3)C2)cc1 (stereo not given),.,-1%,2,-15,6%
CC(=O)NC(=S)Nc1ccc2oc(-c3cc(F)c(F)cc3Cl)nc2c1,0%,1%,24*,53,2%
O=C(O)c1ccc2c(c1)OCO2,-1%,.,.,.,.
C#CCNC(=O)/C=C/c1ccc(OC)cc1,-4%,-29%,40*,59*,22%
N#Cc1c(NC(=O)c2cccc(S(=O)(=O)Nc3ccc(C(=O)O)cc3)c2)sc2c1CCCC2,12%,0%,6,-4,?
CCOC(=O)CNC(=O)C1c2ccccc2Oc2ccccc21,7%,-5%,-4,1,8%
O=C(Cc1c(F)cccc1Cl)Nc1ccc(S(=O)(=O)Nc2nccs2)cc1,.,-1%,-4,5,-2%
CCOC(=O)c1ccc(COC(=O)c2ccc3c(c2)-c2ccccc2C3=O)cc1,-2%,8%,-3,-11,6%
NNC(=O)c1ccc2nc(-c3ccc(Br)cc3)cn2c1,-11%,-8%,30*,57,.
O=C(Nc1nc(-c2cccs2)cs1)c1ccc(Cl)s1,-7%,1%,42*,39*,-145%
